Data on 40 molecules can be found in PubChem BioAssay.

SMILES strings stand for the structures. Values without a mark were called inactive. Calls of active or inactive are those of the source.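 How the source made its calls: active means z-score of at least 1.8 in each of two replicates, scored against plate mean and spread of sample wells; inactive means the rest.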

A short description of the experiment: viability rescue of complex I mutant cybrids, primary screen, cell-based, galactose medium, ATP luminescence (AID 1645843).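 Further: positive z means more ATP and so rescue of galactose-driven cybrid death.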 The conditions noted are these: complex I mutant cybrid cells, 72 h, stronger effect = higher value.
For `CCC1(CC)CC1C(=O)N1CCC(n2cc(C3(O)CCCC3)nn2)CC1` (stereo not given), the z-score is -0.565.
In the case of `CC(C)(C)CN1CCN(CC2CC2)C(CCO)C1` (stereo not given), the z-score was 0.35.
Under `CCN1CC(Cn2cnc3c(C)c(C)ccc3c2=O)CC1=O` (stereo not given) stands -0.145; under `Cc1ccc(OCc2nnc(NC(=O)NCCc3cnc[nH]3)s2)cc1`, -0.48; under `COC(C)(C)CCCC(C)CCN1CCC(n2cc(C(C)(C)N)nn2)CC1` (stereo not given), -0.52.
Under `COc1cccc(-n2cc(-c3ccnc(N(C)CCn4ccnc4)n3)cn2)c1` stands 1.84.
Under `CCCN1CCC(NCC(CC)(CC)CCC#N)CC1` stands -0.565; under `Cc1cc2c(=O)n(Cc3nc4ccccc4[nH]3)cnc2s1`, -0.615.
As for `c1ccc(-c2nc3c(cnn3C3CCCCC3)[nH]2)c(Cn2cccn2)c1`, the z-score was 0.525.
Next, `O=C(C1CCCCCC1)N1CCC(n2cc(-c3ccccc3)nn2)CC1`: -0.495; `CC(CCN1CCC(n2cc(CO)nn2)CC1)CC(C)(C)C` (stereo not given): -0.48; `CC(=O)c1c(C)cc(C)c(CNC(C)CCCC(C)(C)O)c1C` (stereo not given): -0.52.
Next, `COc1c(F)cc(C(=O)N2CCNC(=O)C2Cc2ccccc2)cc1F` (stereo not given): -0.455.
Under `CCC(CC)(CCC#N)CNCC1(N2CCOCC2)CCCC1` stands -0.575.
With `Cc1cc(C)c(CNC(C)CCC(C)C)c(C)c1CO` (stereo not given), the z-score is 0.435.
Next, `O=c1c2cccc(C(F)(F)F)c2ncn1Cc1ccc(Cl)s1`: -0.515; `Cc1ccc(C)c(CNC(=O)Nc2nc(C)ns2)c1`: 0.47; `CCC1(CC)CC1C(=O)N1CCC(n2cc(C3CCCCC3)nn2)CC1` (stereo not given): 0.07.
Next, `CC(C)c1cc(C(=O)N2CCCC(c3ccccc3)C2)on1` (stereo not given): -0.55.
Next, `Cn1ccnc1C(=O)c1cccc(-c2ccccc2Cl)c1`: -0.515; `CCCCCNC(=O)N1CCC2(CC1)Nc1ccccc1N(CC)C2=O`: -0.065.
`C=C1C2(C(=O)N3CCCC(C(=O)N4CCOCC4)C3)CCC(C2)C1(C)C` (stereo not given): the z-score is -0.555.
Next, `Cc1c(C(F)(F)F)nc(-c2ccc(CN(C)C)cc2)[nH]c1=O`: -0.555.
Under `Cc1cc(NC(=O)Cn2ccc(-c3cccc(F)c3)n2)n(-c2ccccn2)n1` stands -0.96.
As for `Cc1ccc(-c2nn(CC(=O)Nc3cnn(C)n3)c3ccccc23)c(F)c1`, the z-score is -0.4.
Next, `COc1ccc(OC)c(-c2ncnc3sc(C)c(C)c23)c1`: 0.645; `COc1ccccc1CNC(=O)Nc1nnc(C)s1`: 4.88 (active).
Under `COc1ccc(F)cc1-c1cnn(CC(=O)Nc2cc(C)nn2C)c1` stands 0.085.
Under `Cc1cc(C)c(-n2cccn2)c(-c2nc3c(cnn3C(C)C)[nH]2)c1` stands -0.485; under `CCCCC(CC)CN1CCC(n2cc(CNC)nn2)CC1` (stereo not given), 1; under `COc1ccccc1-c1noc(CN2CCOC2=O)n1`, 1.68.
`COc1ccc(N2CCN(C(=O)Nc3nc(C)ns3)CC2(C)C)cc1`: the z-score was -0.445.
Under `O=C(CC1CCCCCC1)N1CCC(Cn2cc(C3CC3)nn2)CC1` stands -0.55; under `CCCCn1nnnc1NC(=O)NC1CCN(Cc2ccncc2)CC1`, -0.755; under `Cc1cc(-c2ccccc2C(F)(F)F)nc(N)n1`, -0.545.
Under `Cc1cnc(NCCCn2ncc3ccccc32)nc1-c1cnn(C)c1` stands 0.065; under `CCCn1cc(-c2ccnc(NCc3cn4cccc(C)c4n3)n2)c(C)n1`, -1.07.
Next, `CCCc1cn(C2CCN(C(=O)C(C)N3CCCC3)CC2)nn1` (stereo not given): -0.35; `Cc1cc(C)n(CC(C)n2cnc3cccc(C)c3c2=O)n1` (stereo not given): 0.34.
With `O=C(O)C1(Oc2cccc(-c3cccc4ncccc34)c2)CCCC1`, the z-score is -0.5.
